From PubChem BioAssay
In the library only some 10% were active in any assay of this set; here they are far more common.
VDR inhibitor – Inhibitors of the vitamin D receptor (VDR): qHTS; VDR-SRC2-3 peptide fluorescence polarization, 2 h; Potency, µM, for inactives: max response, negative = inhibition, most hits filed as inhibitors; 0.93% of 400,000 active; AID 504847, 2011; further: potency means the concentration at half of the fitted maximal effect; on the % scale 0 is the no-effect control and ±100 the full control effect
Target sequence (P11473 whole entry, looked up): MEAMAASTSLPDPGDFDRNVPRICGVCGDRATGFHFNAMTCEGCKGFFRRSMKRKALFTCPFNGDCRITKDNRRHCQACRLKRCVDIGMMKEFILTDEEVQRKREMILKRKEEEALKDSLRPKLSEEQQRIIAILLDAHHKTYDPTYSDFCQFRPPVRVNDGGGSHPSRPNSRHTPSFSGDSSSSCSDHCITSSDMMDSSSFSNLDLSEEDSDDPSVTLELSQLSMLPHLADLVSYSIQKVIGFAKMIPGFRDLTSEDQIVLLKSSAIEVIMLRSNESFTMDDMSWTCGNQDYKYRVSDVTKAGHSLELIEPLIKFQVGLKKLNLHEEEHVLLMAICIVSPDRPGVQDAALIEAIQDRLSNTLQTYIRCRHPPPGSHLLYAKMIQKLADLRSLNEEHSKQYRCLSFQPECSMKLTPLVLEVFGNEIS
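Fluorescence polarization assay measuring small-molecule disruption of VDR binding to the coregulator peptide SRC2-3. Compounds were pin-transferred (23 nl) into the reagent mix and incubated 2 h at room temperature before reading.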
Sfp inh – qHTS Assay for Inhibitors of Bacillus subtilis Sfp phosphopantetheinyl transferase (PPTase); 4'-phosphopantetheinyl transferase ffp (Bacillus subtilis), Q9F4F7; Biochemical Sfp PPTase activity, qHTS; Potency, µM, for inactives: largest response in the series, negative = inhibition, most hits filed as inhibitors; 3.5% of 310,000 active;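 further: the enzyme is Sfp with the accession as filed and its product quenches rhodamine fluorescence; potency means the concentration at half of the fitted maximal effect; 0% = enzyme reaction without inhibitor and -100% = no enzyme wells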
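Compounds were incubated with enzyme (final 15 nM) for 15 min at room temperature before substrate addition started the reaction. Fluorescence at 525 nm excitation, 598 nm emission was recorded immediately and after 30 minutes.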
PLK1 PBD inh – qHTS for Inhibitors of PLK1-PDB (polo-like kinase 1 - polo-box domain): Primary Screen | Potency, µM, without a hit: max response, negative = inhibition, most hits filed as inhibitors | Plk1 PBD binding of FITC phosphopeptide, fluorescence polarization | 2.8% of 360,000 active | AID 720504, 2013 | Serine/threonine-protein kinase PLK1 (Homo sapiens), P53350; further: potency means the concentration at half of the fitted maximal effect; series mostly up to about 57 µM; on the % scale 0 is the no-effect control and ±100 the full control effect; nearly all actives have a fitted effect of over 65% in size
Mm-Cpn inhibitor – Inhibitors of TCP-1 ring complex (TRiC) of Methanococcus maripaludis (MmCpn): qHTS; Chaperonin Mm-Cpn (Methanococcus maripaludis); purified Mm-Cpn ATPase, ADP Transcreener TR-FRET; Potency, µM (highest dose often 76.9 µM), without a hit: at the highest dose activity, negative = inhibition, usual class: inhibitors; 0.031% of 330,000 active; AID 504842, 2011; further: potency means the concentration at half of the fitted maximal effect; on the % scale 0 is the no-effect control and ±100 the full control effect; nearly all actives have a fitted effect of over 80% in size
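Inhibition of chaperonin ATP hydrolysis is measured as reduced ADP production, detected by competitive TR-FRET in which signal falls with ADP. Final enzyme 25 nM and ATP 10 uM, reacted 30 min at 37°C.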
CCT modulator – High-Throughput Screening for Modulators of Cytosolic Chaperonin Activity. purified chaperonin ATPase assay, HTRF ADP detection, 30 min. AID 651819, 2012. activity change, % (concentration not given with the values), hits read low. 0.3% of 360,000 active; in the data active means activity change below about -30%; further: on the % scale 0 is the no-effect control and ±100 the full control effect
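Nucleotide hydrolysis assay: TRiC at 20–40 nM final (set by batch activity) with 10 uM ATP, 30 min at 37 °C, in presence of 76 uM compound. Detection by competitive ADP HTRF, 30 min ambient.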
G9a inh – qHTS Assay for Inhibitors of Histone Lysine Methyltransferase G9a; Histone-lysine N-methyltransferase EHMT2 (Homo sapiens), Q96KQ7; 8.8% of 350,000 active; G9a H3K9 monomethylation, AlphaScreen, 2 h; Potency, µM (doses to about 102 µM), without a hit: top-dose activity, negative = inhibition, usual class: inhibitors; further: potency means the concentration at half of the fitted maximal effect; on the % scale 0 is the no-effect control and ±100 the full control effect; nearly all actives have a fitted effect of over 75% in size
Target sequence (Q96KQ7 913-1193 limits assumed): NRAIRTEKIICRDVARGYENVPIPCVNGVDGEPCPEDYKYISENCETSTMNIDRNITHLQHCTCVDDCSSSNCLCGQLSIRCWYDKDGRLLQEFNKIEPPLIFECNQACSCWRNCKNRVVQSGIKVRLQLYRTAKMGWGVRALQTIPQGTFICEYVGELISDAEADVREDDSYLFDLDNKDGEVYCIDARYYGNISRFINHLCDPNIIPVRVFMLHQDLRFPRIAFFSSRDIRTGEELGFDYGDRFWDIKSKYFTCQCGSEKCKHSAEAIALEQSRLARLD
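G9a (20 nM) preincubated 15 min RT with compounds, then 500 nM biotinylated H3K9 peptide and 20 uM SAM added; 2 h RT reaction. Monomethyl-H3K9 product detected by AlphaScreen with anti-H3K9me1 antibody, streptavidin donor and anti-rabbit IgG acceptor beads.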
VDR inh confirm – qHTS for Inhibitors of the vitamin D receptor (VDR): Hit Validation in Primary Screen; shares compounds with VDR inhibitor; 89% of 840 active; VDR-coactivator inhibition assay, qHTS confirmation; Potency, µM, most hits filed as inhibitors; further: potency means the concentration at half of the fitted maximal effect
VDR FP fluor – qHTS for Inhibitors of the vitamin D receptor (VDR): Hit Validation using a Fluorescein Assay. shares compounds with VDR inhibitor. Potency, µM (series often up to 57.1 µM), without a hit: top-dose activity change, negative = inhibition, usual class: inhibitors. 48% of 840 active. VDR-coactivator binding, fluorescein fluorescence polarization; further: potency means the concentration at half of the fitted maximal effect
VDR bla – qHTS for Inhibitors of the vitamin D receptor (VDR): Hit Validation using a Beta-Lactamase Assay; VDR beta-lactamase reporter cells, FRET ratio; cells co-treated with VDR agonist LG190178; Potency, µM (series often up to 46.1 µM), for inactives: at the highest dose activity change, negative = inhibition, usual class: inhibitors; 23% of 840 active; shares compounds with VDR inhibitor; further: potency means the concentration at half of the fitted maximal effect; on the % scale 0 is the no-effect control and ±100 the full control effect
VDR cytotox – qHTS for Inhibitors of the vitamin D receptor (VDR): Hit Validation using a Cytotoxicity Assay; Potency, µM (highest dose often 48.3 µM), without a hit: top-dose activity change, negative = cytotoxicity, hits mostly cytotoxic; AID 602204, 2012; 18% of 840 active; cytotoxicity counter-screen, cell viability, qHTS; shares compounds with VDR inhibitor;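 further: potency means the concentration at half of the fitted maximal effect; plate controls were DMSO for no effect and high-concentration cycloheximide for full effect; nearly all actives have a fitted effect of over 75% in size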
TbPYK inh – qHTS of Trypanosoma Brucei Inhibitors: Confirmatory Assay for Cherry-picked Compounds | 67% of 890 active | AID 720569, 2013 | shares compounds with PLK1 PBD inh | Potency, µM (doses to about 76.9 µM), without a hit: top-dose activity change, negative = inhibition, actives largely listed as inhibitors | recombinant TbPYK, Kinase-Glo ATP luminescence; further: potency means the concentration at half of the fitted maximal effect; on the % scale 0 is the no-effect control and ±100 the full control effect; nearly all actives have a fitted effect of over 70% in size
TbPYK ADP-Glo – qHTS of Trypanosoma Brucei Inhibitors: Orthogonal Assay for Cherry-picked Compounds; 62% of 890 active; shares compounds with PLK1 PBD inh; recombinant TbPYK, ADP-Glo luminescence, 60 min; Potency, µM (titrated, usually from 76.9 µM), inactives show at the top dose activity change, negative = inhibition, usual class: inhibitors; further: potency means the concentration at half of the fitted maximal effect; on the % scale 0 is the no-effect control and ±100 the full control effect; nearly all actives have a fitted effect of over 75% in size
An asterisk follows results filed as active; u = inconclusive; x = no result given; ! = repeats disagree; [ ] = remark or other dose. Unless noted, the call rests on the fitted dose curve; in most records, active means well fitted curve in the direction sought with a large enough effect; inconclusive means small, poorly fitted or top-dose-only effect, or another doubt; inactive means no such curve, though single readings can be large; an effect the other way counts as inactive or inconclusive.

SMILES	VDR inhibitor	Sfp inh	PLK1 PBD inh	Mm-Cpn inhibitor	CCT modulator	G9a inh	TbPYK inh	TbPYK ADP-Glo	others
CC(=O)C(O)C(c1ccccc1)c1c(O)c2ccccc2oc1=O (configuration not stated)	4.5%	9.4%	x	x	x	x	x	x
c1csc(CN2CCC3(CCNCC3)CC2)n1	0.1%	-6.0%	x	x	x	4.4%[12.7 µM]	x	x
Cc1ccc2c(c1)=NC(=O)/C(=C/c1c(O)[nH]c(=O)[nH]c1=O)C=2	79.4µM*	35.5µM*	15µM*	-0.5%	-1.6	u	25.1µM*	22.4µM*
CC(CNC(=O)c1ccc(CSc2nc3ccncc3n2Cc2ccc(F)cc2)cc1)c1ccccc1 (configuration not stated)	4.8%	x	x	x	x	u	x	x
NC1CCCCC1N (configuration not stated)	-0.8%	-2.6%	x	x	x	x	x	x
COc1cc(C=C2C(=O)NC(=O)NC2=O)cc(OC)c1OC	u	31.6µM*	10.6µM*	-1.3%	-3.3	22.3%[2.33 µM]	14.1µM*	28.2µM*
O=C1NC(=S)N(C2CC2)C(=O)/C1=C/c1ccc2c(c1)CCN2CCCCl	-16.8%	20µM*	1.5µM*	-3.9%	-2.9	11.2µM*	6.31µM*	u
CCOC(=O)Cn1cc(C=C2C(=O)N(C)C(=O)N(C)C2=O)c2ccccc21	-2.6%	-12.1%	u	1.3%	-5.8	1.4%	x	x
CCN(CC)c1ccc(NC(=O)c2cccc(C)c2)cc1S(=O)(=O)Nc1ccccc1OC	50.1µM*	12.6µM*	2.99µM*	-0.4%	-4.1	3.55µM*	u	u	VDR inh confirm=u;VDR FP fluor=u;VDR bla=8.0%;VDR cytotox=-3.1%
CCN1C(=O)/C(=C/c2ccc3c(c2)CCN3CCCCl)C(=O)NC1=S	-4.6%	44.7µM*	1.5µM*	-5.2%	-4.8	u	u	u
O=c1c2ccccc2[se]n1-c1ccccc1	7.08µM*	0.794µM*	2.99µM*	-1.4%	-1.5	1.41µM*!	8.91µM*	6.31µM*
O=C(O)CCC(=O)NCCC1=c2ccccc2=N/C1=C\c1c(O)n(Cc2ccc(F)cc2)c(=S)[nH]c1=O	20µM*	35.5µM*	1.19µM*	-3.2%	0.6	x	4.47µM*	14.1µM*	VDR inh confirm=5.97*;VDR FP fluor=u;VDR bla=8.3%;VDR cytotox=21.7%
COC(=O)C1=C(C(=O)OC)SC2(S1)C(C(=O)OC)=C(C(=O)OC)Sc1c2ssc1=O	2µM*	x	1.19µM*	x	-0.2	x	11.2µM*	14.1µM*
O=C1NC(=O)C(=Cc2ccc(Sc3ccccc3)o2)C(=O)N1	39.8µM*	25.1µM*	0.67µM*	-2.9%	-0.8	-22.7%[12.7 µM]	31.6µM*	35.5µM*	VDR inh confirm=10.6*;VDR FP fluor=u;VDR bla=u;VDR cytotox=u
CCCCC1C(=O)NC(=S)N(C)C1=O (configuration not stated)	u	x	-12.0%	x	-2.4	x	x	x
O=C1NC(=O)N(Cc2ccccc2)C(=O)/C1=C\C=C\c1ccco1	u	-25.9%	110.2%	-2.7%	1.2	u	x	x
CSc1ncc(/C=C2/C(=O)NC(=O)N(C)C2=O)cn1	u	-94.8%	10.6µM*	0.6%	-0.1	x	u	u
COc1cc(/C=C2\C(=O)NC(=O)N(c3ccccc3)C2=O)c([N+](=O)[O-])cc1OC	44.7µM*	39.8µM*	11.9µM*	-3.5%	-0.8	10µM*	15.8µM*	35.5µM*	VDR inh confirm=26.7*;VDR FP fluor=20µM*;VDR bla=53.2%;VDR cytotox=29.4%
O=C(Nc1cccc(F)c1)N1CCCC2(CCN(C(=O)Oc3ccccc3)CC2)C1	11.2%	9.2%	x	x	x	2.9%[12.7 µM]	x	x
O=C(Oc1ccccc1)N1CCC2(CCCN(Cc3nccs3)C2)CC1	u	11.4%	x	x	x	-8.1%[12.7 µM]	x	x
CC1CCN(C(CC(=O)c2ccccc2)C(=O)c2ccccc2)CC1 (configuration not stated)	25.1µM*	x	u	x	-1.8	x	20µM*	12.6µM*	VDR inh confirm=10.6*;VDR FP fluor=u;VDR bla=u;VDR cytotox=u
NC1CCc2cc(O)c(O)cc2C1 (configuration not stated)	-7.3%	39.8µM*	1.4%	0.5%	-0.1	1.5µM*	-94.8%	28.2µM*
COc1cc(/C=C/[N+](=O)[O-])ccc1OC(=O)c1cccnc1	25.1µM*	-93.6%	3.36µM*	0.8%	0.7	3.55µM*	7.08µM*	15.8µM*	VDR inh confirm=6.7*;VDR FP fluor=u;VDR bla=u;VDR cytotox=u
COC1(C)CC(c2ccccc2)c2c(c3ccccc3oc2=O)O1 (configuration not stated)	-5.8%	-5.2%	x	x	x	x	x	x
Cc1ccc(/C=C2\C(=O)NC(=S)N(c3cccc(F)c3)C2=O)o1	-8.8%	17.8µM*	2.67µM*	-1.7%	1.4	1.78µM*	15.8µM*	25.1µM*
